These results are taken from PubChem BioAssay (NCATS).

The nature of assay [1]: qHTS of pediatric cancer cell lines to identify multiple opportunities for drug repurposing: Confirmatory screen for SJ-GBM2 cells (AID 1347116). Note: nearly all actives have a fitted effect of over 60% in size. Note: potency is the fitted concentration of half-maximal effect. A digest of the protocol:
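Viability measured as metabolically active cells via CellTiter-Glo luminescence following 48 hours of compound exposure, 11-point dilutions in confirmatory testing. 500-1,000 cells/well plated 5 hours before dosing; controls were DMSO and 2.3 µM bortezomib.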

Assay [2] in a line: qHTS of pediatric cancer cell lines to identify multiple opportunities for drug repurposing: Confirmatory screen for BT-37 cells (AID 1347117). Note: nearly all actives have a fitted effect of over 55% in size. Note: potency is the fitted concentration of half-maximal effect. The note with it: BT-37 pediatric cancer cells, viability; activity change, negative = cytotoxic: at 45.9 µM (top of the series). The method, boiled down: (§1)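 Cells (500-1,000/well) rested 5 h, then received compounds for 48 h; metabolically active cells were measured by CellTiter-Glo luminescence. Final concentrations spanned up to 46 µM (MIPE, 11-point) or 0.59 nM-46 µM (NPC, 8-point) in primary screens, 11-point in follow-ups.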

A short description of assay [3]: qHTS of pediatric cancer cell lines to identify multiple opportunities for drug repurposing: Confirmatory screen for TC32 cells (AID 1347118).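 Note: cells exposed to compound for 48 h before the read; nearly all actives have a fitted effect of over 65% in size.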 Note: potency is the fitted concentration of half-maximal effect. The method, boiled down: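 Luminescent ATP read-out (CellTiter-Glo) of metabolically active TC32 cells after 48 h exposure. Concentration-response curves came from 11-point (MIPE, 0.78 nM–46 µM) or 8-point (NPC, 0.59 nM–46 µM) primary titrations; follow-up used 11 points.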

Assay [4] in a line: qHTS of pediatric cancer cell lines to identify multiple opportunities for drug repurposing: Confirmatory screen for MG 63 (6-TG R) cells (AID 1347119). Note: nearly all actives have a fitted effect of over 55% in size. Note: potency is the fitted concentration of half-maximal effect. A digest of the protocol: as §1
Assay [5] in a line: qHTS of pediatric cancer cell lines to identify multiple opportunities for drug repurposing: Confirmatory screen for U-2 OS cells (AID 1347122). Note: nearly all actives have a fitted effect of over 65% in size. Note: potency is the fitted concentration of half-maximal effect. A digest of the protocol: as §1
A short description of assay [6]: qHTS of pediatric cancer cell lines to identify multiple opportunities for drug repurposing: Confirmatory screen for Rh41 cells (AID 1347123).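 Note: potency is the fitted concentration of half-maximal effect; 48 h compound exposure; nearly all actives have a fitted effect of over 60% in size.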 The method, boiled down:
as §1

Assay [7] in a line: qHTS of pediatric cancer cell lines to identify multiple opportunities for drug repurposing: Confirmatory screen for RD cells (AID 1347124).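 Note: cells exposed to compound for 48 h before viability readout; nearly all actives have a fitted effect of over 65% in size.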 Note: potency is the fitted concentration of half-maximal effect. A digest of the protocol:
as §1

A short description of assay [8]: qHTS of pediatric cancer cell lines to identify multiple opportunities for drug repurposing: Confirmatory screen for control Hh wild type fibroblast cells (AID 1347121). Note: nearly all actives have a fitted effect of over 70% in size. Note: potency is the fitted concentration of half-maximal effect. The method, boiled down:
as §1

Assay [9] can be described thus: qHTS of pediatric cancer cell lines to identify multiple opportunities for drug repurposing: Confirmatory screen for NB-EBc1 cells (AID 1347115).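 Note: cells exposed to compound for 48 h before the viability read; nearly all actives have a fitted effect of over 45% in size.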 The method, boiled down:
as §1

Inconclusive results are not listed. The source made the active and inactive calls. Calls come from the whole dose curve; as a rule, active = well fitted curve in the direction sought with a large enough effect; inconclusive = small, poorly fitted or top-dose-only effect, or another doubt; inactive = no such curve, though single readings can be large; an effect the other way counts as inactive or inconclusive.

Turning to `CC(=O)NCC(=O)N1[C@H]2CC[C@H]1c1cc(Nc3ncc(C(F)(F)F)c(NC4CCC4)n3)ccc12`, the Potency in [1] is 5850 nM (active); in assay [2] it was 11700 nM (active); in assay [3] it was 46.5 nM (active); in assay [4], 233 nM (active); in assay [5] it was 1850 nM (active); in [6], 1310 nM (active). Besides, the Potency in [7] is 13100 nM (active).
Turning to `COc1cccc2c1C(=O)c1c(O)c3c(c(O)c1C2=O)C[C@@](O)(C(C)=O)C[C@H]3O[C@H]1C[C@H](N)[C@H](O)[C@H](C)O1`, the Potency in assay [1] is 1310 nM (active); in [2], 165 nM (active); in assay [3], 117 nM (active); in assay [4] it was 233 nM (active); in assay [5], 7370 nM (active); in assay [6], 585 nM (active). In addition, the Potency in assay [7] was 2610 nM (active).
Consider `CC(C=CC(=O)NO)=C[C@@H](C)C(=O)c1ccc(N(C)C)cc1`, for which the Potency was 2080 nM (active) in assay [1]; 827 nM (active) in assay [2]; 414 nM (active) in assay [3]; 1170 nM (active) in [4]; 6570 nM (active) in assay [8]; 657 nM (active) in [5]. Also, the figures for the Potency in [6] and in assay [7] were 1470 nM (active) and 1310 nM (active), respectively.
For `CC(=O)SCC(Cc1ccccc1)C(=O)NCC(=O)OCc1ccccc1` (stereo unspecified), the Potency entry in assay [9], in [1], in assay [2], in assay [4], in assay [8] and in [5] was “inactive” in each case. In assay [7], the Potency entry is “inactive”.
With `C[C@H]1[C@@H](OC(=O)CCC(=O)O)O[C@@H]2O[C@@]3(C)CC[C@@H]4[C@H](C)CC[C@@H]1[C@@]24OO3`, the Potency in assay [1] is 1170 nM (active); in [2], 3690 nM (active); in [3], 9270 nM (active); in assay [4], 20800 nM (active); in [5], 13100 nM (active); in assay [6], 5850 nM (active). Moreover, the Potency in [7] is 1040 nM (active). Moreover, in assay [8], the Potency result is “inactive”.
As to `Cc1cc(Nc2ncc3c(n2)N(C)C(=O)N(c2cc(NC(=O)c4cccc(C(F)(F)F)c4)ccc2C)C3)n(C)n1`, the Potency is 329 nM (active) in [3]; 465 nM (active) in assay [4]; 369 nM (active) in assay [5]; 208 nM (active) in [6]; 657 nM (active) in [7].
For the molecule `CC(=O)ON=C1C(c2c(O)[nH]c3cc(Br)ccc23)=Nc2ccccc21`, the results for the Potency in assay [2], in assay [3] and in assay [4] were 16500 nM (active), 16500 nM (active) and 18500 nM (active), respectively. Further, in assay [8], the Potency result is “inactive”.
For `CCCCC(=O)O[C@]1(C(=O)CO)[C@@H](C)C[C@H]2[C@@H]3CCC4=CC(=O)C=C[C@]4(C)[C@@]3(F)[C@@H](O)C[C@@]21C`, the Potency entry in assay [1], in [2], in assay [4], in [8], in [5] and in assay [7] was “inactive” throughout.
Consider `CNC(=O)c1cccc(-c2ccc3c(N4CCOC[C@H]4C)nc(N4CCOC[C@H]4C)nc3n2)c1`, for which the Potency was 2610 nM (active) in [1]; 737 nM (active) in assay [3]; 522 nM (active) in assay [4]; 261 nM (active) in [5]; 585 nM (active) in assay [6].
In the case of `COc1cccc2c1C(=O)c1c(O)c3c(c(O)c1C2=O)C[C@@](O)(C(=O)CO)C[C@@H]3O[C@H]1C[C@H](N)[C@H](OC2CCCCO2)[C@H](C)O1` (stereo partly specified), the Potency is 928 nM (active) in assay [2], 465 nM (active) in assay [3], 1470 nM (active) in assay [4] and 2930 nM (active) in assay [6].
Turning to `FC(F)c1nc2ccccc2n1-c1nc(N2CCOCC2)nc(N2CCOCC2)n1`, the Potency entry in [1] is “inactive”. For the same molecule, the Potency was 1470 nM (active) in assay [2]; 928 nM (active) in assay [3]; 928 nM (active) in [4]; 4650 nM (active) in assay [5]; 8270 nM (active) in [7].
Take `COc1cc([C@@H]2c3cc4c(cc3[C@@H](O[C@@H]3O[C@@H]5CO[C@@H](c6cccs6)O[C@@H]5[C@H](O)[C@@H]3O)[C@H]3COC(=O)[C@H]23)OCO4)cc(OC)c1O`: the Potency in assay [2] was 261 nM (active); in assay [3] it was 131 nM (active); in assay [5], 2330 nM (active). Also, the Potency entry in [8] was “inactive”.
Take `CC(=O)O[C@@]12CO[C@H]1C[C@H](O)[C@@]1(C)C(=O)[C@H](O)C3=C(C)[C@@H](OC(=O)C(O)[C@@H](NC(=O)OC(C)(C)C)c4ccccc4)C[C@@](O)([C@@H](OC(=O)c4ccccc4)[C@@H]21)C3(C)C` (stereo partly specified): the Potency was 5.9 nM (active) in assay [3], 7.4 nM (active) in assay [4] and 10.4 nM (active) in assay [6]. In addition, the Potency entry in assay [8] is “inactive”.
`CCC(C(=O)O)C1CCC(C)C(C(C)C(O)C(C)C(=O)C(CC)C2OC3(C=CC(O)[C@@]4(CC[C@](C)(C5CC[C@@](O)(CC)C(C)O5)O4)O3)C(C)CC2C)O1` (stereo partly specified): the Potency result in assay [2], in [3] and in assay [4] was “inactive” throughout. In addition, the Potency in assay [5] is 7370 nM (active); in [6] it was 1470 nM (active).
With `N#Cc1c(NC(=O)c2cccc3ccccc23)sc2c1CCCC2`, the Potency in assay [2] is 827 nM (active); in assay [3], 233 nM (active); in assay [4], 329 nM (active); in assay [5], 657 nM (active). Besides, in assay [8], the Potency entry was “inactive”.
As for `COc1cc2ncnc(Nc3cccc(Br)c3)c2cc1OC`, the Potency in [1] was 3690 nM (active); in assay [2], 18500 nM (active); in assay [3], 9270 nM (active); in assay [6], 11700 nM (active). Besides, the Potency result in assay [8] and in assay [5] was “inactive” throughout.
For the molecule `C=CC(=O)Nc1ccc2ncnc(Nc3ccc(OCc4cccc(F)c4)c(Cl)c3)c2c1`, the Potency in assay [1] is 2610 nM (active); in [2], 9270 nM (active); in [3], 7370 nM (active); in assay [4] it was 8270 nM (active); in assay [6], 465 nM (active); in assay [7] it was 1470 nM (active).
For `C=C1C(=CC=C2CCC[C@]3(C)[C@@H]([C@H](C)CCCC(C)(C)O)CC[C@@H]23)C[C@@H](O)C[C@@H]1O`, the Potency result in assay [1], in [2], in assay [8] and in [7] was “inactive” throughout.
Turning to `Cn1cc(-c2cnn3c(N)c(Br)c([C@H]4CCCNC4)nc23)cn1`, the Potency is 3690 nM (active) in assay [2], 5850 nM (active) in [3] and 2930 nM (active) in assay [5]. The Potency result in assay [8] and in [7] was “inactive” in each case.
